# PubChem BioAssay (NCI)
# “And” between values parts separate entries of the source, which are not always exact repeats. Identical values can stand only once. This is part of a sample that, as a whole, favours compounds with a hit. Of some 83,000 tested, about 20% had one in any assay.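 A percent growth of 40 corresponds to 60% growth inhibition; 0 means no net growth; -100 means all cells died. Active threshold: below 10.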 The source made the active and inactive calls.
# System: TK-10 renal
# Experiment: NCI-60 one-dose screen, 48 h (100 = growth as untreated, 0 = no growth, -100 = all killed)
# Conditions: 10 µM unless noted
row,Structure (SMILES),growth
1,C=CC(COC(=O)C(C)(C)OC(C)=O)c1ccc(OC(=O)C(C)C)c(OC)c1 (stereo not drawn),-92.8% [100 µM] (active) and -93% [100 µM] (active)
2,Cc1ccc2c(sc(-c3ccc4c(c3)sc(-c3ccc5c(c3)sc(-c3ccc(N(C)C)cc3)[n+]5C)[n+]4C)[n+]2C)c1S(=O)(=O)O (tested in a mixture with another compound),106% [100 µM] (inactive) and 47.3% [100 µM] (inactive)
3,CC(C)C1OC(N)=C(C#N)C1(C#N)C#N (stereo not drawn),62.1% [100 µM] (inactive) and 24.7% [100 µM] (inactive)
4,COc1ccc(C)cc1NC(=S)C#N,112% [100 µM] (inactive) and 36.2% [100 µM] (inactive)
5,COc1cc(C)c2c(c1C=O)Oc1c(c(C)c(O)c3c1C(O)OC3=O)OC2=O (stereo not drawn),-0.673% [100 µM] (active) and 99.4% [100 µM] (inactive)
6,Cc1ccc(F)cc1NC(=O)O/N=C(\Cl)C(C)C,65.6% [100 µM] (inactive) and 72.9% [100 µM] (inactive)
7,COC(=O)C(Cc1nc2ccccc2[nH]c1=O)C(=O)C(=O)Nc1cc(C(F)(F)F)ccc1Cl (stereo not drawn),-90.1% [100 µM] (active) and 0.262% [100 µM] (active)
8,O=C(O)CCCC(=O)Nn1c(Cc2ccc(Cl)cc2)n[nH]c1=O,85.5% [100 µM] (inactive) and 95% [100 µM] (inactive)
9,Fc1ccc(Nc2nc(Cl)c3[nH]cnc3n2)cc1Cl,48.7% [100 µM] (inactive) and -27.6% [100 µM] (active)
10,N#C/C=C1\C=CC(O)C(O)C1OC1OC(CO)C(O)C(O)C1O (stereo not drawn),97.1% [100 µM] (inactive) and 93.8% [100 µM] (inactive)
11,C/C(O)=C/c1nc2sc(C)c(C)c2c(=O)s1,50.2% [100 µM] (inactive) and 46.7% [100 µM] (inactive)
12,CC1=C2NCN(C)N=C2C(C#N)(C#N)C1(C#N)C#N,-7.38% [100 µM] (active) and -90.4% [100 µM] (active)
13,COC(=O)C1CCC(=O)N1CN(C(C)=O)c1cccc(O)c1 (stereo not drawn),77.3% [100 µM] (inactive) and 106% [100 µM] (inactive)
14,COC(=O)c1ccc(NC(=O)O/N=C(\Cl)C(C)C)cc1,-100% [100 µM] (active)
15,Cc1ccc2c(/C=C/c3ccc(N(C)C)cc3)ccc(C(C)C)cc1-2,104% [100 µM] (inactive) and -33% [100 µM] (active)
16,Cc1coc2c1C(OC(=O)C(C)C)C1(C)C(C)CCC(O)C1C2=O (stereo not drawn),87.9% [100 µM] (inactive) and 63.5% [100 µM] (inactive)
17,C=CCNC1=C2C[C@@H](C)C[C@@H](OC)[C@@H](OC(=O)CCCN)[C@H](C)/C=C(\C)[C@@H](OC(N)=O)[C@H](OC)/C=C\C=C(/C)C(=O)NC(=CC1=O)C2=O,-57.4% [100 µM] (active) and -99.4% [100 µM] (active)
18,N#Cc1nc(C(F)(F)F)oc1N,79% [100 µM] (inactive) and 98.6% [100 µM] (inactive)
19,NC(=S)Nc1[nH]c(=S)nc2c1SC1=N/C(=C\c3ccco3)C(=O)N12,75.1% [100 µM] (inactive) and 26.4% [100 µM] (inactive)

row,Structure (SMILES),growth
1,C=C1C(=O)OC2/C=C(\CO)CC/C=C(\CO)CC(OC(=O)C(C)C)C12 (stereo not drawn),-97% [100 µM] (active) and -96.5% [100 µM] (active)
2,COc1c(OC)c(OC)c2c(c1OC)c(=O)c1ccccc1n2C,87.4% [100 µM] (inactive) and 35% [100 µM] (inactive)
3,C=C1C(=O)O[C@@H]2C[C@@]3(C)CC(=O)C=C(C)[C@@H]3C[C@H]12,-87.6% [100 µM] (active) and -78.7% [100 µM] (active)
4,COc1cc2c(cc1-c1coc3cc(O)ccc3c1=O)OCO2,81.2% [100 µM] (inactive) and 3.05% [100 µM] (active)
5,COC(=O)C(C(=O)C(=O)Nc1c(C)cccc1C(C)(C)C)c1nc2ccc(Cl)cc2[nH]c1=O (stereo not drawn),141% [100 µM] (inactive) and 105% [100 µM] (inactive)
6,CNC(=S)/C(=N\Nc1nc[nH]c1C(N)=O)C(N)=S,5.27% [100 µM] (active) and 4.34% [100 µM] (active)
7,CCCCCCCCCCCCC/C=C/[C@H]1[C@@H](C(=O)OC)N1S(=O)c1ccc(C)cc1 (stereo partly drawn),107% [100 µM] (inactive) and 52.5% [100 µM] (inactive)
8,COC(=O)c1cc(C#N)[nH]c1-c1ccsc1,93.8% [100 µM] (inactive) and 19.4% [100 µM] (inactive)
9,CCCCCCCCCC(O)CC(=O)c1c(O)cccc1O (stereo not drawn),4.56% [100 µM] (active) and 1.03% [100 µM] (active)
10,CC(C)=CC(O)C/C(C)=C/CC/C(C)=C/CCC1(C)C(CCCO)/C(=C(/C)C=O)CCC1(C)O (stereo not drawn),49.7% [100 µM] (inactive) and 9.22% [100 µM] (active)
11,CCOc1cc2c(cc1O)C=C[C@@H]1[C@@H]2CC[C@]2(C)[C@@H](O)CC[C@@H]12,-4.09% [100 µM] (active) and -100% [100 µM] (active)
12,Cn1c2c(c3ccccc3c1=O)C(=O)c1ccccc1-2,-92.2% [100 µM] (active) and -100% [100 µM] (active)
13,O[C@H]1[C@H](O)[C@@H](Cn2nnc(-c3ccccc3)c2-c2ccccc2)OCO[C@@H]1Cn1nnc(-c2ccccc2)c1-c1ccccc1,-89.7% [100 µM] (active)
14,N#CC1(C#N)N[C@@H](c2ccsc2)[C@H]2C(=O)N(c3ccccc3)C(=O)[C@H]21,55.7% [100 µM] (inactive) and 30.9% [100 µM] (inactive)
15,C[C@@H]1C[C@@H]2OC(=O)[C@]3(C)[C@H]2[C@@H](OC3(C)O)[C@]2(C)C(=O)C=C[C@@H]12 (stereo partly drawn),-7.81% [100 µM] (active) and -18.5% [100 µM] (active)
16,COC(=O)c1cnn2c1n[n+]([O-])c1ccccc12,126% [100 µM] (inactive) and 78.8% [100 µM] (inactive)
17,Clc1c(Cl)c(Cl)c2nn(C3CCCO3)nc2c1Cl (stereo not drawn),24.5% [100 µM] (inactive) and -76.8% [100 µM] (active)
18,COc1cc([C@H]2OC[C@H]3[C@@H]2CO[C@@H]3c2cc(OC)c3c(c2)OCO3)cc(OC)c1OC,33.1% [100 µM] (inactive) and 24.9% [100 µM] (inactive)
19,Cc1ccc(OCC2OC(n3cnc4c(Cl)nc(Cl)nc43)CC2Oc2ccc(C)cc2)cc1 (stereo not drawn),72.8% [100 µM] (inactive) and -96.1% [100 µM] (active)
